Assay results from PubChem BioAssay (NCI).
The panel holds about 83,000 compounds, 20% with a hit somewhere; the sample as a whole holds those more often.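 Cell lines were cultured in 96-well plates, exposed to a single compound concentration, and assessed for percent growth 48 hours later.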 A number with no mark means an inactive call. The source made the active and inactive calls. Rule for the calls: active = growth percent below 10; inactive = the rest.

Key:
Experiment in all cases: NCI-60 one-dose screen, 48 h (100 = growth as untreated, 0 = no growth, -100 = all killed)
Details in all cases: 10 µM unless noted
T-47D breast = test system: T-47D breast
BT-549 breast = test system: BT-549 breast
MDA-MB-435 melanoma = test system: MDA-MB-435 melanoma
SW-620 colon = test system: SW-620 colon
MCF7 breast = test system: MCF7 breast
HCT-116 colon = test system: HCT-116 colon
HCC-2998 colon = test system: HCC-2998 colon
KM12 colon = test system: KM12 colon

SMILES	growth (T-47D breast)	growth (BT-549 breast)	growth (MDA-MB-435 melanoma)	growth (SW-620 colon)	growth (MCF7 breast)	growth (HCT-116 colon)	growth (HCC-2998 colon)	growth (KM12 colon)
Cn1cc(-c2ccc3nc(-c4ccc(CC(=O)ONc5cc(C(C)(C)C)on5)cc4)cnc3c2)cn1	24.2%	29.6%	34.4%	40.6%	53.1%	16.7%	41.8%	11%
CC(C)c1ccc(C(=O)Nc2sc3c(c2C(N)=O)CCC(=O)C3)cc1	-15.8% (active)	-21.9% (active)	-11% (active)	-43.4% (active)	5.13% (active)	-41.1% (active)	14.9%	1.39% (active)
Ic1ccc(OCCCCn2ccnc2)cc1	77.6%	88.4%	73%	58.1%	89.7%	65.9%	68.1%	97.6%
Cc1[nH]c(C(=O)Nc2ccc(C(=O)N3CCN(c4cc5c(cc4F)c(=O)c(C(=O)O)cn5C4CC4)CC3)cc2OC(C)C)c(Cl)c1Cl	84%	75.7%	88.5%	96.3%	88.8%	38.1%	96.4%	80.4%
CCOC(=O)[C@@H]1CSC(CC)=C(C(=O)O)N1	87.3%	101%	109%	105%	108%	94.1%	111%	114%
CC(C)c1ccc(Cc2cnc(NC(=O)c3cc(Br)cs3)s2)cc1	30.3%	42.8%	-66.9% (active)	28.3%	11.7%	26.1%	64%	20.7%
O=C(Nc1cccc(-c2ccc(Cl)c(C(F)(F)F)c2)c1)C1CCN(Cc2cccc3cccnc23)CC1	-55.8% (active)	63.5%	-83.7% (active)	-83% (active)	-89.9% (active)	-75% (active)	-83.5% (active)	-27.4% (active)
CCOC(=O)C1=C(c2ccccc2)N=C2SC=C(c3ccc(Cl)cc3)N2C1c1ccc(Cl)cc1 (centres undefined)	52.4%	87.5%	93.2%	81.8%	69.5%	63%	86.2%	72.5%
COC1/C=C/OC2(C)Oc3c(C)c(O)c4c(O)c(c(/C=N/Nc5ccc([N+](=O)[O-])cc5[N+](=O)[O-])c(O)c4c3C2=O)NC(=O)C(C)=C/C=C/C(C)C(O)C(C)C(O)C(C)C(OC(C)=O)C1C (centres undefined)	-31.2% (active)	13.7%	3.5% (active)	-41.2% (active)	36.6%	-46.7% (active)	-14.1% (active)	9.93% (active)
O=C(Nc1ccccc1O)c1ccc(CNC(=O)c2sccc2Nc2ccnc(C(F)(F)F)c2)cc1	40.1%	59.5%	39.3%	41.9%	30.1%	26.3%	65.4%	60.9%
Cc1cn(-c2cc(NC(=O)c3cccc(C#Cc4cccc5[nH]nc(N)c45)c3)cc(C(F)(F)F)c2)cn1	39.2%	30.3%	36.1%	44.1%	34.2%	23.5%	39.1%	20.6%
C/C(Cc1ccc(Cl)cc1)=C(\c1ccc(O)cc1)c1ccc(Cl)cc1	82.1%	98.1%	93%	95.4%	102%	71.6%	91.9%	88.6%
COc1cc(-c2nc3sccn3c2-c2ccnc(NCCNS(=O)(=O)c3ccccc3)n2)ccc1F	14.3%	67.8%	26%	86.4%	37.9%	42.6%	96.5%	17.1%
Nc1nc2ccc(-c3nc4ccc5[nH]ncc5c4c4c3CCCC4)cc2s1	110%	106%	111%	106%	97.7%	91.8%	107%	101%
COC(=O)CC[C@@H]1O[C@@H](c2cccc(C(F)(F)F)c2)[C@@H](O)[C@H]1O	98.8%	98.9%	102%	100%	96.7%	98.2%	114%	94.1%
CC(=O)O[C@H]1CC2CCC3C(CC[C@@]4(C)C3C[C@H]([N+]3(C)CCCCC3)[C@@H]4OC(C)=O)[C@@]2(C)C[C@@H]1N1CCCCC1 (some centres undefined)	109%	108%	99.5%	106%	111%		111%	108%
Nc1n[nH]c2cccc(C#Cc3cccc(NC(=O)c4cc(F)cc(C(F)(F)F)c4)c3)c12	67.3%	79.6%	71.2%	62.5%	68.4%		70.8%	83.3%
Cn1cc(-c2csc(-c3c[nH]c4ccccc34)n2)c2cnccc21	-3.84% (active)	78.7%	-72.5% (active)	-48% (active)	16.7%		87%	22.8%
CCn1c(SCC(=O)N/N=C(\C)c2ccc(Cl)cc2)nc2c1c(=O)n(C)c(=O)n2C	98.3%	99%	100%	95.1%	95.8%		102%	101%
COC(=O)c1c(C)nc(C)c2c1C(=O)C(Br)=C(NCc1ccccc1)C2=O	13.7%	50.9%	-76.5% (active)	16.7%	-30.2% (active)		21.8%	37.1%

SMILES	growth (T-47D breast)	growth (BT-549 breast)	growth (MDA-MB-435 melanoma)	growth (SW-620 colon)	growth (MCF7 breast)	growth (HCT-116 colon)	growth (HCC-2998 colon)	growth (KM12 colon)
N#Cc1c(-c2ccccc2)[nH]c2ncc(-c3ccccc3)n2c1=O	71.9%	89.1%	102%	101%	71.3%	87%	83.3%	89.8%
CCCCC1=C(P(=O)(O)O)N[C@H](C(=O)O)CS1	96.7%	102%	101%	96.9%	89.3%		89.2%	110%
Cc1cc(N2CCCCC2)cc(C)c1-c1csc(NC(=O)c2ccncc2)n1	34.3%	57.6%	37.1%	69.9%	32.6%	20.7%	97.4%	64.5%
c1cc2c(ccc3[nH]c(-c4ccc5[nH]ncc5c4)c4c(c32)CCCC4)n1	38.9%	53.2%	68.9%	60.8%	23.3%		93.6%	67.9%
O=C(CSc1nc2ccc([N+](=O)[O-])cc2[nH]1)Nc1ccc([N+](=O)[O-])cc1	3.64% (active)	7.77% (active)	14.3%	31.9%	16%		31.1%	21.8%
O=C(OC(CO)C(=O)NC12CC3CC(CC(C3)C1)C2)c1ccc(Cl)cc1 (centres undefined)	92.8%	106%	94.6%	101%	91.8%		113%	111%
CSc1nc(N)c(NS(=O)(=O)c2ccc(C(C)=O)cc2)c(=O)[nH]1	102%	98.4%	102%	102%	85.9%		112%	103%
c1cnc2c(-c3nc4ccc5[nH]ncc5c4c4c3CCCC4)c[nH]c2c1	38.1%	72.5%	51.9%	18.9%	9.3% (active)		54.7%	26.9%
CN(C)c1ccc(C(=O)OCCCCCCl)cc1	82%	94.1%	96.6%	99.9%	95.1%		98.4%	97%
CCN1C(=O)N(CC)C2C1NN=c1s/c(=C\c3ccccc3F)c(=O)n12 (centres undefined)	55.2%	7.28% (active)	-37.4% (active)	18.2%	15.2%		12.8%	4.31% (active)
COC1=CC(c2ccc[nH]2)=N/C1=C\c1[nH]c(C)c(CC(=O)OCc2ccccc2)c1CCC(=O)OCc1ccccc1	-3.22% (active)	-31.6% (active)	-49.2% (active)	-30.9% (active)	4.14% (active)		-3.69% (active)	-38.9% (active)
COc1ccc2c(c1)CC[C@H](O)/C2=C/c1cc(OC)c(OC)c(OC)c1	51.9%	4.02% (active)	-54.4% (active)	21.1%	16%		22.1%	10.8%
Clc1ccc2c(NC3CCC(N4CCOCC4)CC3)ccnc2c1 (centres undefined)	58%	67.4%	86.3%	85.4%	63.7%		77.8%	96.4%
Cn1ccnc1C(=O)/C=C/c1ccc(C(=O)Nc2ccccc2O)cc1	2.47% (active)	28.4%	69.3%	10.3%	10.2%		82.7%	15.2%
CCOC(=O)c1nn(-c2ccc(S(N)(=O)=O)cc2)c2nc(C)cc(=O)n12	106%	106%	105%	106%	92.4%		109%	
COc1cc(-c2csc(NC(=O)c3ccc(N4CCOCC4)c(C(F)(F)F)c3)n2)cc(OC)c1OC	-5.81% (active)	-7.47% (active)	35.1%	48.9%	19.2%		60.2%	16.9%
NS(=O)(=O)c1ccccc1NC(=O)Nc1nc2ccccc2s1	87.3%	98.2%	103%	101%	82.4%		95.8%	
CCOC(=O)C/C(=N\Nc1cc(=O)[nH]c2ccc(Br)cc12)C(=O)OCC	105%	96.6%	101%	90.4%	91.9%		96.9%	
O=c1c2cccc3c(N4CCCC4)ccc(c32)c2nc3ccccc3n12	72.2%	71.2%	103%	59.5%	50.1%		70.3%	87.9%
Cc1cn(-c2cc(NC(=O)c3cncc(C#Cc4cnc(N)c5ncccc45)c3)cc(C(F)(F)F)c2)cn1	83.6%	75.3%	55.5%	62.6%	73.9%		79.8%	25%

SMILES	growth (T-47D breast)	growth (BT-549 breast)	growth (MDA-MB-435 melanoma)	growth (SW-620 colon)	growth (MCF7 breast)	growth (HCT-116 colon)	growth (HCC-2998 colon)	growth (KM12 colon)
COc1ccc2c(c1)c(-c1nc(-c3c[nH]c4ccncc34)cs1)cn2C	-49.6% (active)	77.3%	-92.3% (active)	-63.9% (active)	-68.9% (active)		-73.5% (active)	-88.9% (active)
COc1ccc(Nc2ncc(Br)c(NCCCNC(=O)c3cccs3)n2)cc1	46.2%	45.6%	59%	24.7%	42.9%		80.6%	20.6%
Nc1c(C(=O)Nc2ccccc2C(F)(F)F)sc2nc3c(cc12)CCC3	67.4%	115%	92.8%	96%	95.8%		94.6%	113%
Cc1ccc(/C=C2\COc3ccc(O)cc3C2=O)cc1	88.9%	79.1%	75.8%	47.9%	12.8%		112%	46.6%
CC1(C)CC(=O)C2=C(C1)N(c1ccc(OC(F)(F)F)cc1)C(N)=C(C#N)C2c1ccc(Br)cc1F (centres undefined)	78.9%	69.1%	93.1%	69.9%	83.3%		88.4%	89.5%
CN1CCN(c2cc(Nc3cc(C4CC4)[nH]n3)nc(Nc3ccc(CC(=O)NCc4cccc(F)c4)cc3)n2)CC1	64.5%	43.2%	24.9%	11.5%	20%		35.1%	9.2% (active)
CN(C)c1ccc(-c2c(C#N)c(N)nn2C(=O)c2ccc(NC(=O)c3ccccn3)cc2)cc1	101%	97.8%	98.2%	92.8%	92.5%		95.2%	88%
COc1cccc(CNc2ccc3ncnc(Nc4ccc(F)c(Cl)c4)c3c2)c1	51.3%	86.8%	78.3%	76.6%	65.2%		86.4%	76.6%
COc1ccc(/C=N/NC(=O)c2ccc(-n3cc(-c4ccccc4)nn3)cc2)cc1OC	98.3%	92.9%	98.4%	116%	75.3%		113%	104%
Cc1c[n+](Cc2ccc3ccccc3c2)cn1Cc1ccc2ccccc2c1	-8.03% (active)	-2.98% (active)	-20.9% (active)	36.8%	18.5%		14.8%	-44.7% (active)
CCC(C)N(CCNc1cc(OC)cc2cccnc12)CC(C)C (centres undefined)	6.53% (active)	106%	109%	85.5%	12.6%		96%	97.5%
CCOC(=O)c1ccc(NC(=O)c2nc(-c3cc(OC)c(OC)c(OC)c3)n(-c3ccc(Cl)cc3)n2)cc1	77.6%	74.6%	88.9%	105%	86.7%		107%	94%
CS(=O)(=O)Nc1cc(-c2ccc3ncnc(Nc4ccc5c(cnn5Cc5cccc(F)c5)c4)c3c2)cnc1Cl	-24.6% (active)	-13.5% (active)	8.98% (active)	18.4%	0.881% (active)		2.5% (active)	13.9%
COc1c(B(O)O)cccc1-c1cc(C)c2c(ccc3[nH]ncc32)n1	84.1%	23.1%	92%	63.5%	71.8%		105%	
O=C1/C=C/[C@@H](O)[C@@H]2C[C@@H](O)C[C@H]2/C=C/CCC[C@H](CCc2ccccc2)O1	15.1%	9.81% (active)	5.95% (active)	-9.76% (active)	-3.62% (active)		15.9%	-50.5% (active)
CCOc1ccc(NC(=O)CSc2oc(-c3ccccc3)nc2S(=O)(=O)c2ccc(C)cc2)cc1	57.4%	94%		74.3%	61.9%	23.8%	82.6%	65.4%
CCCCCCCCCc1ccc(OCCOCCOCCOCCOCCOCCOCCOCCOCCO)cc1	116%	-9.07% (active)		19.1%	10.9%	11%	23.3%	13.3%
COCCNC(=O)Nc1ccc2nc(-c3cccs3)c(-c3cccs3)nc2c1	58.1%	94.4%		89.2%	78.9%	92.7%	101%	95.2%
